According to PubChem BioAssay (EPA / NIEHS):
Values joined by “and” are separate entries in the source; they are usually repeats but may differ in a detail not shown here. Identical values can stand only once. Some compounds were tested as several samples or in several runs, with calls that do not always agree. Active and inactive are the calls of the source. How the source made its calls: active means hit-call score of the fitted dose curve at least 0.9, where 1 is the maximum; inactive means score below 0.9.

read-out: Interferon-inducible T-cell alpha chemoattractant (ITAC), CXCL11 (gene 6373); assay: BSK_hDFCGF_ITAC: BioMAP Diversity Plus: hDFCGF Assay for Interferon-inducible T-cell alpha chemoattractant (ITAC) Biomarker Activity (AID 2284251); conditions: primary human foreskin fibroblasts
Experimental: BSK_hDFCGF is a cell-based, multiplexed-readout assay that uses foreskin fibroblast, a human skin primary cell, with measurements taken at 24 hours after chemical dosing in a 96-well plate.BSK_hDFCGF_ITAC is an assay component measured in the BSK_hDFCGF assay. It measures I-TAC antibody related to regulation of gene expression using ELISA technology.Data from the assay component BSK_hDFCGF_ITAC was analyzed at the endpoint, BSK_hDFCGF_ITAC, in the positive analysis fitting direction relative to DMSO as the negative control and baseline of activity. Using a type of binding reporter, gain or loss-of-signal activity can be used to understand protein changes. To generalize the intended target to other relatable targets, this assay endpoint is annotated to the 'cytokine' intended target family, where the subfamily is 'chemotactic factor'.
The levels of cell surface (or secreted, indicated by the prefix "s") biomarker endpoints were measured by ELISA. Overt cytotoxicity to cells in confluent adherent cultures (all systems other than the BT system) was assessed by measuring total protein levels using sulforhodamine B (SRB) staining in parallel cultures at the time of biomarker measurements, indicated as SRB endpoints. For proliferation assays for adherent cell types, individual cell types are cultured at sub-confluence and relative cell numbers quantified by SRB staining at time points optimized for each system (48 h: 3C and CASM3C systems; 72 h: BT and HDF3CGF systems; 96 h: SAg system). SRB was performed by staining cells with 0.1% SRB after fixation with 10% TCA and reading wells at 560 nm.Viability and proliferation of PBMC (T cells) was quantified by Alamar Blue reduction for the SAg and BT systems. For PBMC viability (referred to as PBMC Cytotoxicity within the assay endpoint names), cells were plated (75,000/well in a 96-well plate) and then chemical samples added for 1 h before addition of activators, SEB and TSST-1 (20 ng/mL final concentration each). Cells were incubated for 90 h. Then, Alamar Blue (20 uL/well) (Invitrogen, Cat DAL1100) was added for 6 h, and the plates were read with a fluorescence microplate reader at 546/580 nm (excitation/emission). For PBMC proliferation, cells were plated and activated as above but incubated for only 16 h prior to addition of Alamar Blue. Plates were read after 6 h.

| Compound | AC50 | outcome |
| --- | --- | --- |
| O=C(O)C(F)(F)C(F)(F)C(F)(F)C(F)(F)C(F)(F)C(F)(F)C(F)F | 0.577 µM (active) | inactive |
| NC(=O)C(F)(F)C(F)(F)C(F)(F)C(F)(F)C(F)(F)C(F)(F)C(F)(F)F | – | inactive |
| NC(O)(C(F)(F)F)C(F)(F)F | – | inactive |
| O=S(=O)(Cl)C(F)(F)C(F)(F)C(F)(F)C(F)(F)C(F)(F)C(F)(F)C(F)(F)C(F)(F)F | – | inactive |
| CO[Si](C)(CCC(F)(F)C(F)(F)C(F)(F)C(F)(F)C(F)(F)C(F)(F)F)OC | – | inactive |
| O=C(Cl)C(F)(F)C(F)(F)C(F)(F)C(F)(F)C(F)(F)C(F)(F)F | – | inactive |
| FC(F)(F)C(F)(F)C(F)(F)C(F)(F)C(F)(F)C(F)(F)CC[Si](Cl)(Cl)Cl | – | inactive |
| OCC(O)CC(F)(F)C(F)(F)C(F)(F)C(F)(F)F (stereo unspecified) | – | inactive |
| NC(=O)C(F)(F)C(F)(F)C(F)(F)F | – | inactive |
| OC(O)C(F)(F)C(F)(F)F | – | inactive |
| C[Si](Cl)(Cl)CCC(F)(F)C(F)(F)C(F)(F)C(F)(F)C(F)(F)C(F)(F)F | 1.49 µM (active) | inactive |
| C=C(C)C(=O)OCC(F)(F)C(F)(F)C(F)(F)C(F)F | 7.82 µM (active) | inactive |
| CCOC(=O)CC(=O)C(F)(F)C(F)(F)F | – | inactive |
| O=S(=O)(O)CCC(F)(F)C(F)(F)C(F)(F)C(F)(F)F | 0.931 µM (active) | inactive |
| O=C(O)C(F)(F)C(F)(F)C(F)(F)C(=O)O | – | inactive |
| CCN(CCO)S(=O)(=O)C(F)(F)C(F)(F)C(F)(F)C(F)(F)C(F)(F)C(F)(F)C(F)(F)C(F)(F)F | 34.8 µM (active) and 24.3 µM (active) | – |
| OCCCC(F)(F)C(F)(F)C(F)(F)C(F)(F)C(F)(F)C(F)(F)C(F)(F)C(F)(F)F | 7.67 µM (active) and 5.74 µM (active) | – |

| Compound | AC50 | outcome |
| --- | --- | --- |
| NC(=O)C(F)(F)C(F)(F)C(F)(F)C(F)F | – | inactive |
| FC(F)(F)C(F)(F)C(F)(F)CC1CO1 (stereo unspecified) | 5.97 µM (active) | inactive |
| O=S(=O)(O)CCC(F)(F)C(F)(F)C(F)(F)C(F)(F)C(F)(F)C(F)(F)C(F)(F)C(F)(F)F | 30 µM (active) | inactive |
| CCN=C1C=CC(=C(c2ccc(N(CC)CC)cc2)c2ccc(N(CC)CC)cc2)c2ccccc21 | 704 nM (active) and 1.12 µM (active) | – |
| NCC(F)(F)C(F)(F)C(F)(F)C(F)(F)C(F)(F)C(F)(F)F | – | inactive |
| NCC(F)(F)C(F)(F)C(F)(F)C(F)(F)C(F)(F)C(F)(F)C(F)(F)C(F)(F)F | – | inactive |
| OCCCCC(F)(F)C(F)(F)C(F)(F)C(F)(F)F | – | inactive |
| OCC(F)(F)C(F)(F)C(F)(F)C(F)(F)C(F)(F)C(F)(F)C(F)(F)C(F)(F)CO | 44.9 µM (active) and 43 µM (active) | – |
| O=C(O)CCC(F)(F)C(F)(F)C(F)(F)C(F)(F)C(F)(F)C(F)(F)C(F)(F)F | – | inactive |
| CN(C(=O)C(F)(F)C(F)(F)C(F)(F)F)[Si](C)(C)C | – | inactive |
| C=CC(=O)OCCC(F)(F)C(F)(F)C(F)(F)C(F)(F)F | 25 µM (active) and 21.5 µM (active) | – |
| CNS(=O)(=O)C(F)(F)C(F)(F)C(F)(F)C(F)(F)C(F)(F)C(F)(F)C(F)(F)C(F)(F)F | – | inactive |
| O=C(O)CCC(F)(F)C(F)(F)C(F)(F)F | – | inactive |
| O=C(O)C(F)(F)OC(F)(F)C(F)(F)OC(F)(F)C(F)(F)OC(F)(F)F | – | inactive |
| O=C(O)C(F)(F)C(F)(F)C(F)(F)OC(F)(F)F | – | inactive |
| O=C(Cl)C(F)(F)C(F)(F)C(F)(F)C(F)(F)C(F)(F)C(F)(F)C(F)(F)F | – | inactive |
| OCC(F)(F)C(F)(F)C(F)(F)CO | 9.21 µM (active) | inactive |
